The record followed here is PubChem BioAssay (NCI).

The panel holds about 79,000 compounds, 15% with a hit somewhere; the sample as a whole holds those more often. Values without a mark were called inactive. Calls of active or inactive are those of the source. No stated cut-off is given here; in the data, active means growth inhibition above about 70%; inactive means the rest.

The first experiment can be described thus: NCI Yeast Anticancer Drug Screen. Data for the mec2-1 strain (AID 157). Conditions: S. cerevisiae mec2-1 strain, at 5.0 µM (retest, dose inferred, filed as 0.5), hits give high values. A digest of the protocol:
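Mutant yeast (mec2-1) grown with compound; growth inhibition relative to vehicle control reported.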
Take `CN(C)CC(CN(C)C)C(=O)/C=C/c1ccc(Cl)cc1Cl`: the growth inhibition is 13%.

On to `c1ccc2c(c1)ccn2CCc1c[nH]c2ccccc12`, for which the growth inhibition is -5%.

Consider `Cc1ccccc1NC(=O)c1c(C)oc2c1C(=O)c1ccccc1C2=O`, for which the growth inhibition is -10%.

Take `CC(C)OC(=O)NNc1c(Cl)cc(Cl)cc1Cl`: the growth inhibition was 0%.

Regarding `COc1ccc2nc3cccc([N+](=O)[O-])c3c(NCCNCCO)c2c1`, the growth inhibition was 1%.

For `COc1ccc2c(c1)CCCC(Br)C2=O` (configuration not stated), the growth inhibition was -13%.

Turning to `CCC(OC(C)=O)C1CC(C(C)C)CCC1C` (configuration not stated), the growth inhibition is 4%.

Consider `O=S(=O)(c1cccc(C(F)(F)F)c1)N1c2ccccc2-n2cccc2C1c1cccnc1` (configuration not stated), for which the growth inhibition was 31%.

Take `c1ccc(-c2cc(C3CO3)c3ccccc3n2)cc1` (configuration not stated): the growth inhibition was -28%.

Turning to `COc1ccc(/C=C2\SC(=S)N(/C=C3\C(=O)N(c4ccccc4)N=C3C)C2=O)cc1OC`, the growth inhibition was -7%.

As for `CC1=CC(=C(c2ccc(N)c(C)c2)c2ccc(N)c(C)c2)C=CC1=N`, the growth inhibition was 18%.

As to `CC1C(c2ccccc2)SC(=N)N1C` (configuration not stated), the growth inhibition was 6%.

Consider `CC(/C=C/c1ccc([N+](=O)[O-])o1)=N/N1CC(CN2CCOCC2)OC1=O` (configuration not stated), for which the growth inhibition is 7%.

For `C=CC(C)(C)N1C(=O)C(C(C)=O)=C(O)C1Cc1c[nH]c2ccccc12` (configuration not stated), the growth inhibition is -18%.

On to `O=C1c2cccc3cccc(c23)C(=O)N1CCNCCN1C(=O)c2cccc3cccc(c23)C1=O`, for which the growth inhibition is 6%.

As to `Cc1ccc([N+](=O)[O-])c2c(NCCC[N+](C)(C)[O-])c3ccccc3nc12`, the growth inhibition is 11%.

Take `COC(=O)C(Cc1c[nH]c2ccccc12)N1CN(C)c2ccccc2C1=O` (configuration not stated): the growth inhibition is -17%.

`O=C(/N=N/C(=O)Oc1ccccc1)Oc1ccccc1`: the growth inhibition is 53%.

As for `COc1cc([C@@H]2c3cc4c(cc3[C@@H](NC(=O)NO)[C@H]3COC(=O)[C@H]23)OCO4)cc(OC)c1O`, the growth inhibition was 7%.

`CC1(C)CC(=O)C(/C=N/c2nc(-c3ccc(Br)cc3)cs2)=C(O)C1`: the growth inhibition was -10%.

As to `CCOC(=O)/C(=C/c1cccc(Cl)c1)N(CC)CC`, the growth inhibition is -22%.

`CC(C)OC(=O)NNc1cccc(Cl)c1`: the growth inhibition was 21%.

As for `CCC(=O)C1=C(O)c2cc(OC)ccc2CC1C(=O)OC` (configuration not stated), the growth inhibition was -5%.

On to `O=S(=O)(NC1CCCC(c2ccccc2)C1)c1ccccc1` (configuration not stated), for which the growth inhibition is -12%.

For the compound `COc1ccc2nc3cccc([N+](=O)[O-])c3c(NCCCCCC(=O)O)c2c1`, the growth inhibition was 96% (active).

Consider `CCO/C=C1\SC(=S)N(c2ccc(OCC)cc2)C1=O`, for which the growth inhibition is 47%.

Regarding `COc1cc(OC)c(CSCC(NC(=O)OCC2c3ccccc3-c3ccccc32)C(=O)O)c(OC)c1` (configuration not stated), the growth inhibition is 12%.

With `COC(=O)c1ccccc1N=NNc1cccc(SC)c1`, the growth inhibition was 40%.

As to `CC1=NN(C(=O)c2ccccc2O)C(=O)/C1=C/c1ccco1`, the growth inhibition was 19%.

For the compound `COc1ccccc1NC(=O)c1ccc(Cl)cc1`, the growth inhibition is -6%.

Take `CC(C)=CCC/C(C)=C/CN1C(=O)C=CC1=O`: the growth inhibition was -16%.

For the compound `O=C1CSC(c2ccccc2)N1c1ccc(-c2ccc(-n3c(-c4ccccc4)nc4ccccc4c3=O)cc2)cc1` (configuration not stated), the growth inhibition was -1%.

As for `N#CC1OB(O)c2ccccc21` (configuration not stated), the growth inhibition is -51%.

For the compound `O=C(NCCNCCNC(=O)c1cc(-c2ccccc2)nc2ccccc12)c1cc(-c2ccccc2)nc2ccccc12`, the growth inhibition is -11%.

Regarding `Brc1ccc(B2Nc3ccccc3N2)cc1`, the growth inhibition is 17%.

For `CCOP(=O)(OCC)/C(C#N)=C/c1cccc(Oc2ccccc2)c1`, the growth inhibition was -7%.

The same experiment, now with this note: S. cerevisiae mec2-1 strain, at 11.0 µM, hits give high values.
For the compound `CN(C)CC(CN(C)C)C(=O)/C=C/c1ccc(Cl)cc1Cl`, the growth inhibition was 6%.

On to `c1ccc2c(c1)ccn2CCc1c[nH]c2ccccc12`, for which the growth inhibition was -27%.

For the compound `Cc1ccccc1NC(=O)c1c(C)oc2c1C(=O)c1ccccc1C2=O`, the growth inhibition is -24%.

Consider `CC(C)OC(=O)NNc1c(Cl)cc(Cl)cc1Cl`, for which the growth inhibition is 0%.

Turning to `COc1ccc2nc3cccc([N+](=O)[O-])c3c(NCCNCCO)c2c1`, the growth inhibition was 95% (active).

On to `COc1ccc2c(c1)CCCC(Br)C2=O` (configuration not stated), for which the growth inhibition was 54%.

Consider `CCC(OC(C)=O)C1CC(C(C)C)CCC1C` (configuration not stated), for which the growth inhibition is 6%.

On to `O=S(=O)(c1cccc(C(F)(F)F)c1)N1c2ccccc2-n2cccc2C1c1cccnc1` (configuration not stated), for which the growth inhibition was 56%.

Turning to `c1ccc(-c2cc(C3CO3)c3ccccc3n2)cc1` (configuration not stated), the growth inhibition was -4%.

In the case of `COc1ccc(/C=C2\SC(=S)N(/C=C3\C(=O)N(c4ccccc4)N=C3C)C2=O)cc1OC`, the growth inhibition was 18%.

On to `CC1=CC(=C(c2ccc(N)c(C)c2)c2ccc(N)c(C)c2)C=CC1=N`, for which the growth inhibition was 3%.

`CC1C(c2ccccc2)SC(=N)N1C` (configuration not stated): the growth inhibition was -1%.

As to `CC(/C=C/c1ccc([N+](=O)[O-])o1)=N/N1CC(CN2CCOCC2)OC1=O` (configuration not stated), the growth inhibition is 1%.

Turning to `C=CC(C)(C)N1C(=O)C(C(C)=O)=C(O)C1Cc1c[nH]c2ccccc12` (configuration not stated), the growth inhibition was 7%.

On to `O=C1c2cccc3cccc(c23)C(=O)N1CCNCCN1C(=O)c2cccc3cccc(c23)C1=O`, for which the growth inhibition was -3%.

As to `Cc1ccc([N+](=O)[O-])c2c(NCCC[N+](C)(C)[O-])c3ccccc3nc12`, the growth inhibition is -14%.

Take `COC(=O)C(Cc1c[nH]c2ccccc12)N1CN(C)c2ccccc2C1=O` (configuration not stated): the growth inhibition was -2%.

As to `O=C(/N=N/C(=O)Oc1ccccc1)Oc1ccccc1`, the growth inhibition was -87%.

`COc1cc([C@@H]2c3cc4c(cc3[C@@H](NC(=O)NO)[C@H]3COC(=O)[C@H]23)OCO4)cc(OC)c1O`: the growth inhibition is 0%.

Regarding `CC1(C)CC(=O)C(/C=N/c2nc(-c3ccc(Br)cc3)cs2)=C(O)C1`, the growth inhibition was 35%.

Consider `CCOC(=O)/C(=C/c1cccc(Cl)c1)N(CC)CC`, for which the growth inhibition was 7%.

For the compound `CC(C)OC(=O)NNc1cccc(Cl)c1`, the growth inhibition was 55%.

On to `CCC(=O)C1=C(O)c2cc(OC)ccc2CC1C(=O)OC` (configuration not stated), for which the growth inhibition was -1%.

For `O=S(=O)(NC1CCCC(c2ccccc2)C1)c1ccccc1` (configuration not stated), the growth inhibition is -3%.

Regarding `COc1ccc2nc3cccc([N+](=O)[O-])c3c(NCCCCCC(=O)O)c2c1`, the growth inhibition is 97% (active).

As to `CCO/C=C1\SC(=S)N(c2ccc(OCC)cc2)C1=O`, the growth inhibition is -27%.

`COc1cc(OC)c(CSCC(NC(=O)OCC2c3ccccc3-c3ccccc32)C(=O)O)c(OC)c1` (configuration not stated): the growth inhibition is 55%.

Consider `COC(=O)c1ccccc1N=NNc1cccc(SC)c1`, for which the growth inhibition is 19%.

Turning to `CC1=NN(C(=O)c2ccccc2O)C(=O)/C1=C/c1ccco1`, the growth inhibition is 75% (active).

Consider `COc1ccccc1NC(=O)c1ccc(Cl)cc1`, for which the growth inhibition is -7%.

`CC(C)=CCC/C(C)=C/CN1C(=O)C=CC1=O`: the growth inhibition was 99% (active).

As for `O=C1CSC(c2ccccc2)N1c1ccc(-c2ccc(-n3c(-c4ccccc4)nc4ccccc4c3=O)cc2)cc1` (configuration not stated), the growth inhibition is 2%.

On to `N#CC1OB(O)c2ccccc21` (configuration not stated), for which the growth inhibition was 3%.

With `O=C(NCCNCCNC(=O)c1cc(-c2ccccc2)nc2ccccc12)c1cc(-c2ccccc2)nc2ccccc12`, the growth inhibition is -1%.

Regarding `Brc1ccc(B2Nc3ccccc3N2)cc1`, the growth inhibition was 18%.

Consider `CCOP(=O)(OCC)/C(C#N)=C/c1cccc(Oc2ccccc2)c1`, for which the growth inhibition was 45%.
